# “And” between values parts separate entries of the source, which are not always exact repeats. Identical values can stand only once. Records with an inconclusive call do not appear. A structure can be active in one record and inactive in another. The source made the active and inactive calls. Rule for the calls, unless noted: active = hit-call score of the fitted dose curve at least 0.9, where 1 is the maximum; inactive = score below 0.9.
# Assays:
# [1] = read-out: Macrophage colony-stimulating factor (MCSF), CSF1 (gene 1435); test: BSK_LPS_MCSF: BioMAP Diversity Plus: LPS Assay for Macrophage colony-stimulating factor (MCSF) Biomarker Activity (AID 2283083); settings: primary human HUVEC with PBMC; actives raise or lower the signal
# How it was run: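 ELISA readout of M-CSF after 24 h compound exposure in a human endothelial/PBMC co-culture. Activity, in either direction, is fitted relative to DMSO vehicle.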
# [2] = read-out: Tissue Factor, F3 (gene 2152); test: BSK_LPS_TissueFactor: BioMAP Diversity Plus: LPS Assay for Tissue Factor Biomarker Activity (AID 2283084); settings: primary human HUVEC with PBMC; actives raise or lower the signal
# How it was run: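 ELISA signal for cell-surface Tissue Factor (CD142) was read 24 h after compound dosing of an LPS-stimulated human endothelial–PBMC primary co-culture. Gain or loss of signal was scored relative to DMSO.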
# [3] = read-out: Tumor necrosis factor (Homo sapiens) (UniProt P01375); test: BSK_LPS_TNFa: BioMAP Diversity Plus: LPS Assay for Tumour Necrosis Factor alpha (TNFa) Biomarker Activity (AID 2283085); settings: primary human HUVEC with PBMC; actives raise or lower the signal
# How it was run: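 Human umbilical vein endothelial cells co-cultured with PBMC and stimulated with LPS. TNFa was measured by ELISA 24 h after chemical dosing, fitted bidirectionally relative to DMSO.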
# [4] = read-out: Vascular cell adhesion molecule 1 (VCAM1), VCAM1 (gene 7412); test: BSK_LPS_VCAM1: BioMAP Diversity Plus: LPS Assay for Vascular cell adhesion molecule 1 (VCAM1) Biomarker Activity (AID 2283086); settings: primary human HUVEC with PBMC; actives raise or lower the signal
# How it was run: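 Human umbilical vein endothelial cells co-cultured with PBMC and stimulated with LPS; VCAM-1 measured by ELISA 24 h after dosing. Bidirectional curve fitting against DMSO baseline; cytotoxicity tracked in parallel by SRB total-protein staining.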
# CD38, CD38 (gene 952) = test: BSK_SAg_CD38: BioMAP Diversity Plus: SAg Assay for CD38 Biomarker Activity (AID 2283087); settings: primary human HUVEC with PBMC; actives raise or lower the signal
# How it was run: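 Human HUVEC plus PBMC co-culture stimulated with superantigen; CD38 measured by ELISA 24 h after chemical dosing. Fluorescence read-out, bidirectional fit against DMSO; cytotoxicity tracked in parallel by SRB and Alamar Blue.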
# CD40, CD40 (gene 958) = test: BSK_SAg_CD40: BioMAP Diversity Plus: SAg Assay for CD40 Biomarker Activity (AID 2283088); settings: primary human HUVEC with PBMC; actives raise or lower the signal
# How it was run: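 Compounds were dosed onto a human primary endothelial–PBMC co-culture, and after 24 h CD40 was quantified by ELISA using a fluorescence signal. Activity in either direction was fitted relative to DMSO.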
# CD69, CD69 (gene 969) = test: BSK_SAg_CD69: BioMAP Diversity Plus: SAg Assay for CD69 Biomarker Activity (AID 2283089); settings: primary human HUVEC with PBMC; actives raise or lower the signal;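 for AC50: cell surface CD69 protein quantified by ELISA with fluorescence detection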
# How it was run: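 Primary human vascular co-culture (umbilical vein endothelium with peripheral blood mononuclear cells) exposed to test chemical for 24 h. CD69 levels quantified by fluorescence ELISA; DMSO served as negative control for bidirectional fitting.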
# [5] = read-out: Monocyte Chemoattractant Protein-1 (MCP1), CCL2 (gene 6347); test: BSK_SAg_MCP1: BioMAP Diversity Plus: SAg Assay for Monocyte Chemoattractant Protein-1 (MCP1) Biomarker Activity (AID 2283090); settings: primary human HUVEC with PBMC; actives raise or lower the signal
# How it was run: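 MCP-1 levels in the endothelial–PBMC SAg co-culture were quantified by ELISA at 24 h post-dosing; both increases and decreases versus DMSO scored. Cytotoxicity monitored by SRB total protein in parallel cultures.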
# [6] = read-out: E-selectin (Homo sapiens) (UniProt P16581); test: BSK_SAg_Eselectin: BioMAP Diversity Plus: SAg Assay for Eselectin Biomarker Activity (AID 2283091); settings: primary human HUVEC with PBMC; actives raise or lower the signal
# How it was run: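 Co-culture: HUVEC + PBMC. Dose compound; 24 h. ELISA for E-selectin. Bidirectional fit vs DMSO.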
# [7] = read-out: Monokine induced gamma interferon (MIG), CXCL9 (gene 4283); test: BSK_SAg_MIG: BioMAP Diversity Plus: SAg Assay for Monokine induced gamma interferon (MIG) Biomarker Activity (AID 2283092); settings: primary human HUVEC with PBMC; actives raise or lower the signal
# How it was run: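 Endothelial cells and PBMC were co-cultured, exposed to test chemicals, and sampled 24 h later. MIG was measured by ELISA, and responses were fitted in both directions relative to DMSO.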
# [8] = BSK_SAg_PBMCCytotoxicity: PBMC Cytotoxicity Assessment in the BioMAP Diversity Plus: SAg Assay (AID 2283093); settings: primary human HUVEC with PBMC;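 note: PBMC viability measured as Alamar Blue reduction fluorescence at 546/580 nm; fitted both ways against DMSO so a hit may be loss or gain of signal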;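 for AC50: PBMC superantigen activated with SEB plus TSST-1 one hour after compound addition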
# How it was run: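 HUVEC/PBMC co-culture; PBMC exposed to chemical 1 h before SEB and TSST-1 activation (20 ng/mL each), incubated 90 h, then Alamar Blue 6 h, fluorescence 546/580 nm. Bidirectional fit versus DMSO baseline.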
# [9] = read-out: Interleukin-8 (IL8), CXCL8 (gene 3576); test: BSK_SAg_IL8: BioMAP Diversity Plus: SAg Assay for Interleukin-8 (IL8) Biomarker Activity (AID 2283094); settings: primary human HUVEC with PBMC; actives raise or lower the signal
# How it was run: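 Human umbilical vein endothelial cells co-cultured with PBMC, stimulated with superantigen; IL-8 measured by ELISA 24 h after chemical dosing. Bidirectional fitting versus DMSO; SRB staining in parallel cultures tracks cytotoxicity.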
# [10] = BSK_SAg_Proliferation: Cell Proliferation Assessment in the BioMAP Diversity Plus: SAg Assay (AID 2283095); settings: primary human HUVEC with PBMC
# How it was run: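 Human umbilical vein endothelial cells co-cultured with PBMC; sulforhodamine B total-protein staining (0.1% SRB after 10% TCA fixation, absorbance 560 nm) at 96 h in sub-confluent culture. Fitted bidirectionally against DMSO.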
# [11] = BSK_SAg_SRB: Viability Assessment in the BioMAP Diversity Plus: SAg Assay (AID 2283096); settings: primary human HUVEC with PBMC;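 note: cells read one day after compound addition; hits may be either gain or loss of signal compared with DMSO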
# How it was run: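 Human umbilical vein endothelial cells co-cultured with PBMC, read 24 h after compound dosing. Total protein measured by sulforhodamine B staining (0.1% SRB after 10% TCA fixation, absorbance 560 nm); bidirectional fit versus DMSO baseline.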
# [12] = target: human CYP19A1, CYP19A1 (gene 1588) (UniProt P11511); test: NVS_ADME_hCYP19A1: NovaScreen (NVS) CYP450-related Enzyme Activity (ADME) Assay for human CYP19A1 (AID 2283098; active = hit-call score of the fitted dose curve at least 0.9, where 1 is the maximum;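 for AC50: potency for inhibitors seen as loss of fluorescent enzyme signal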)
# How it was run: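 Recombinant enzyme in a cell-free format, read 0.5 h after dosing by fluorescence from a fluorogenic substrate. Loss of signal was fitted against acetonitrile as baseline. Primary screen in duplicate at 10 uM, actives then tested in concentration series.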
# [13] = target: human CYP1A1, CYP1A1 (gene 1543) (UniProt P04798); test: NVS_ADME_hCYP1A1: NovaScreen (NVS) CYP450-related Enzyme Activity (ADME) Assay for human CYP1A1 (AID 2283100; active = hit-call score of the fitted dose curve at least 0.9, where 1 is the maximum)
# How it was run: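 Recombinant hCYP1A1 + fluorogenic substrate, cell-free; 1 h; fluorescence read. Single-point 10 uM (duplicate) → concentration series, max 20 uM. Acetonitrile negative control.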
# [14] = BSK_LPS_PGE2: BioMAP Diversity Plus: LPS Assay for Prostaglandin E2 (PGE2) Biomarker Activity (AID 2283082); settings: primary human HUVEC with PBMC; actives raise or lower the signal;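 for AC50: secreted prostaglandin E2 measured by ELISA in LPS-stimulated co-culture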
# How it was run: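 HUVEC plus human PBMC co-culture stimulated with LPS; secreted PGE2 quantified by ELISA 24 h after chemical dosing. Activity fitted bidirectionally against DMSO baseline; parallel SRB staining (0.1% SRB after 10% TCA fixation, 560 nm) flags overt cytotoxicity.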
# [15] = target: human CYP2A6, CYP2A6 (gene 1548) (UniProt P11509); test: NVS_ADME_hCYP2A6: NovaScreen (NVS) CYP450-related Enzyme Activity (ADME) Assay for human CYP2A6 (AID 2283099; active = hit-call score of the fitted dose curve at least 0.9, where 1 is the maximum)
# How it was run: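 Fluorescent substrate turnover by recombinant CYP2A6 (insect cell source), 0.5 h read. Screen: 10 uM, duplicate; threshold hits (e.g. 30% inhibition) → singleton concentration-response, top 20 uM. Positive and negative controls on every plate.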
# [16] = target: human CYP2B6, CYP2B6 (gene 1555) (UniProt P20813); test: NVS_ADME_hCYP2B6: NovaScreen (NVS) CYP450-related Enzyme Activity (ADME) Assay for human CYP2B6 (AID 2283101; active = hit-call score of the fitted dose curve at least 0.9, where 1 is the maximum)
# How it was run: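 Cell-free recombinant enzyme assay with a fluorogenic substrate; fluorescence intensity read 1 hour after dosing. Loss of signal relative to acetonitrile negative control indicates inhibition. Primary screen run in duplicate at 10 uM, actives then tested in concentration series.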
# [17] = target: human CYP1A2, CYP1A2 (gene 1544) (UniProt P05177); test: NVS_ADME_hCYP1A2: NovaScreen (NVS) CYP450-related Enzyme Activity (ADME) Assay for human CYP1A2 (AID 2283102; active = hit-call score of the fitted dose curve at least 0.9, where 1 is the maximum;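 for AC50: fluorescence from turnover of a fluorogenic substrate by recombinant insect-cell CYP1A2; potency for inhibition since loss of fluorescence marks reduced CYP1A2 activity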)
# How it was run: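 rec. hCYP1A2 (insect cells), cell-free; fluorogenic substrate; 0.5 h; FI read. Baseline = acetonitrile; signal loss = inhibition. 10 uM duplicate primary → conc. series for actives.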
# Chain of E-selectin (Homo sapiens) (P16581 whole entry, looked up): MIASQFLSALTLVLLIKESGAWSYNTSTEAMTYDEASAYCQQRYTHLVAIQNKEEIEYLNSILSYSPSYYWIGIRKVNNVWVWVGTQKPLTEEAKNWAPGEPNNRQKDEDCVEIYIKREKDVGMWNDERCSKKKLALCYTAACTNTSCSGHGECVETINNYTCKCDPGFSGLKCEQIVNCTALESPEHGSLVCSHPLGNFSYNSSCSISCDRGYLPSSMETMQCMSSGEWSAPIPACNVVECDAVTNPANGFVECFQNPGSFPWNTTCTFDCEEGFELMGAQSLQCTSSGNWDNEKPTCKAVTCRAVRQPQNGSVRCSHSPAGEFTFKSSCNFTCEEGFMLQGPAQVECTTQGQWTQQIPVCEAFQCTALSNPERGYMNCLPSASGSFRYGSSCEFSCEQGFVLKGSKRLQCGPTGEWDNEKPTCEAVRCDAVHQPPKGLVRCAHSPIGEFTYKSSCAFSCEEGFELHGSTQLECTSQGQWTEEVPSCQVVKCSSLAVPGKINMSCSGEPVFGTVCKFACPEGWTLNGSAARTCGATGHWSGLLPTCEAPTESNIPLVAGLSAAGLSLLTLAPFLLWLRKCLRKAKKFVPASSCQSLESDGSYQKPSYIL
# Chain of human CYP2A6, CYP2A6 (gene 1548) (P11509 whole entry, looked up): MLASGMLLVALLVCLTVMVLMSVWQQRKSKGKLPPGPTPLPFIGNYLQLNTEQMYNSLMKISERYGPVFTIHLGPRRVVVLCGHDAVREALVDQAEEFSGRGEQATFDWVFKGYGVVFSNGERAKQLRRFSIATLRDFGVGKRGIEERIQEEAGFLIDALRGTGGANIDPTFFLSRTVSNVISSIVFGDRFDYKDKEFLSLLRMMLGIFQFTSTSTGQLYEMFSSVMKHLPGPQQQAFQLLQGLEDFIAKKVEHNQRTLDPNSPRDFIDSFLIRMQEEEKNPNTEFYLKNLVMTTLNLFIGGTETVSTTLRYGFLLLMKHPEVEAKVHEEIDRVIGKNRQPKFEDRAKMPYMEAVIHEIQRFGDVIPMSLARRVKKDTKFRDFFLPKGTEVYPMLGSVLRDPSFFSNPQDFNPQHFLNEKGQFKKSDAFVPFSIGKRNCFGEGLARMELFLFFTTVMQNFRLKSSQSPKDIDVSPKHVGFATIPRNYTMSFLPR
# Chain of human CYP19A1, CYP19A1 (gene 1588) (P11511 whole entry, looked up): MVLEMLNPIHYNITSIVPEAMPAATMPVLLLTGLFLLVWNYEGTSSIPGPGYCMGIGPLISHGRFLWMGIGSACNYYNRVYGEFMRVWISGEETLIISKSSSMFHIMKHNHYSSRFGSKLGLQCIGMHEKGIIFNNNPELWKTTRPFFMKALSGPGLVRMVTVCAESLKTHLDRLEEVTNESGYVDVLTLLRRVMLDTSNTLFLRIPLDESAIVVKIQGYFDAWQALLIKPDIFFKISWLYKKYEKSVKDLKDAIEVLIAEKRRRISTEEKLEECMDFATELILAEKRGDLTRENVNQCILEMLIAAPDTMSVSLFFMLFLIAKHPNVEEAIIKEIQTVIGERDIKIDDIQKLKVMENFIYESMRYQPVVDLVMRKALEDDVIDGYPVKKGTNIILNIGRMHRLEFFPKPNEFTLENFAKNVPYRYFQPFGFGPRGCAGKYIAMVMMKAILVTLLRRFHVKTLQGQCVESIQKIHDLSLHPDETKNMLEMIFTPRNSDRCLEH
# Chain of Tumor necrosis factor (Homo sapiens) (P01375 whole entry, looked up): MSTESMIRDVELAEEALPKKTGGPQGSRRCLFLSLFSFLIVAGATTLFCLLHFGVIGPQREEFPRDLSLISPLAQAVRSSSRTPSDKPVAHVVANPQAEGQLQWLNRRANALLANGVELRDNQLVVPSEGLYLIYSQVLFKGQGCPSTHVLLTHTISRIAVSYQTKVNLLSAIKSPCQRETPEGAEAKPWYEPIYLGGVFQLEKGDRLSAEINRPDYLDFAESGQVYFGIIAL
# Chain of human CYP1A2, CYP1A2 (gene 1544) (P05177 whole entry, looked up): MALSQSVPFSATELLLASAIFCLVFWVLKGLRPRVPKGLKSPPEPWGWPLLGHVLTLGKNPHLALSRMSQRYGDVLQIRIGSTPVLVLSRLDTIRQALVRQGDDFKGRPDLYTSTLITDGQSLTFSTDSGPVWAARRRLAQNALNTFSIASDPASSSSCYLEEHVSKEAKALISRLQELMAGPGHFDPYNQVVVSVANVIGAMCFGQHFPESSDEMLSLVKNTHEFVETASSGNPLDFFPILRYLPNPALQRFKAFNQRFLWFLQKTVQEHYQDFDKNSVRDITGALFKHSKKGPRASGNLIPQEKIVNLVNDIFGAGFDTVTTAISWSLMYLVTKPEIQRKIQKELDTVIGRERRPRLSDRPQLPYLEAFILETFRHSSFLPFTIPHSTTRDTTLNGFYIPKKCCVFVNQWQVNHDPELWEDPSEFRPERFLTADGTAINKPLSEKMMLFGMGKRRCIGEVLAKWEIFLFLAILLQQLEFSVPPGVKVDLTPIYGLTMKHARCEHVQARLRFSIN
# Chain of human CYP1A1, CYP1A1 (gene 1543) (P04798 whole entry, looked up): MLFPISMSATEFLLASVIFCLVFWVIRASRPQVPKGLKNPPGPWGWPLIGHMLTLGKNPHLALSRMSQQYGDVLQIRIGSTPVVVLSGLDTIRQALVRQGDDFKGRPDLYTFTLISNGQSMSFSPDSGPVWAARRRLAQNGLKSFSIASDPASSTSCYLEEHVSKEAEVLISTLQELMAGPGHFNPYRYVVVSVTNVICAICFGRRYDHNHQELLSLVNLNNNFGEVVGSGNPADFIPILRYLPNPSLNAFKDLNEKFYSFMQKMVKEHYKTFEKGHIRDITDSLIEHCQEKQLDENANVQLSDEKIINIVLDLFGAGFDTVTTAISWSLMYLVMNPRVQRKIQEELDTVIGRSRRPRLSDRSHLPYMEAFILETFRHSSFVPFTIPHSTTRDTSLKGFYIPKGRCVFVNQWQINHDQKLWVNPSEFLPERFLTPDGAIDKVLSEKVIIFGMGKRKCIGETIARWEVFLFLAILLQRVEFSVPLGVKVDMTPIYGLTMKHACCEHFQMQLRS
# Chain of human CYP2B6, CYP2B6 (gene 1555) (P20813 whole entry, looked up): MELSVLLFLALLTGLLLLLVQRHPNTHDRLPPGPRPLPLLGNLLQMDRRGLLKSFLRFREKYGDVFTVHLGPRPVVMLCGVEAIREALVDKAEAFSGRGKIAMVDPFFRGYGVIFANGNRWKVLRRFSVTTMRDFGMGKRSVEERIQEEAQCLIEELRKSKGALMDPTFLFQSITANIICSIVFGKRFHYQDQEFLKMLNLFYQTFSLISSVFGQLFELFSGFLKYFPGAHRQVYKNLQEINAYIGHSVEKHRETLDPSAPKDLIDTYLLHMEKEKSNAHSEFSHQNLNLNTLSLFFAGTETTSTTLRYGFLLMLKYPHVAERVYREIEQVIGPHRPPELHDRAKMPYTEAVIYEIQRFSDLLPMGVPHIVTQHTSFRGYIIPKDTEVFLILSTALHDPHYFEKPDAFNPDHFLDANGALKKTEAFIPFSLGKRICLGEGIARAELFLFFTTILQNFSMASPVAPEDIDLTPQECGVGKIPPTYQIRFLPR
compound,measurement,setting,value
COC(=O)c1ccccc1C(=O)O,outcome,[1],inactive
same,outcome,[2],inactive
same,outcome,[3],inactive
same,outcome,[4],inactive
same,outcome,"CD38, CD38 (gene 952)",inactive
same,AC50,"CD40, CD40 (gene 958)",6.97 µM (active)
same,outcome,"CD69, CD69 (gene 969)",inactive
same,outcome,[5],inactive
same,AC50,[6],5.96 µM (active)
same,outcome,[7],inactive
same,outcome,[8],inactive
same,outcome,[9],inactive
same,outcome,[10],inactive
same,outcome,[11],inactive
same,AC50,[12],3.5 µM (active)
same,outcome,[13],inactive
N#CSCSc1nc2ccccc2s1,AC50,[14],1.9 µM (active) and 2.28 µM (active)
same,AC50,[1],2.25 µM (active) and 6.78 µM (active)
same,AC50,[2],2.42 µM (active) and 5.42 µM (active)
same,AC50,[3],992 nM (active) and 2.17 µM (active)
same,AC50,"CD38, CD38 (gene 952)",5.37 µM (active) and 5.56 µM (active)
same,AC50,"CD40, CD40 (gene 958)",5.42 µM (active) and 6.26 µM (active)
same,AC50,"CD69, CD69 (gene 969)",3.12 µM (active) and 6.36 µM (active)
same,AC50,[5],7.7 µM (active) and 10.5 µM (active)
same,AC50,[6],5.69 µM (active) and 8.52 µM (active)
same,AC50,[7],11.6 µM (active) and 9.68 µM (active)
same,AC50,[8],909 nM (active) and 2.23 µM (active)
same,AC50,[9],5.44 µM (active) and 10.9 µM (active)
same,AC50,[10],783 nM (active) and 1.76 µM (active)
same,AC50,[11],18.2 µM (active) and 10.5 µM (active)
same,AC50,[15],3.06 µM (active)
same,AC50,[16],1.87 µM (active)
same,AC50,[17],3.44 µM (active)
S=C([S-])NCCNC(=S)[S-].[Mn+2],outcome,[14],inactive
same,AC50,[1],13.2 µM (active)
same,outcome,[2],inactive
same,AC50,[3],20 µM (active)
same,AC50,"CD38, CD38 (gene 952)",14.6 µM (active)
same,outcome,"CD40, CD40 (gene 958)",inactive
same,outcome,"CD69, CD69 (gene 969)",inactive
same,AC50,[5],30.3 µM (active)
same,outcome,[7],inactive
same,AC50,[8],25.5 µM (active)
same,AC50,[9],30 µM (active)
same,AC50,[10],8.4 µM (active)
same,outcome,[11],inactive
same,AC50,[12],1.11 µM (active)
same,outcome,[15],inactive
same,AC50,[17],5.5 µM (active)
S=C(S)NCCNC(=S)S.[Mn+2].[S-]C([S-])=NCCN=C([S-])[S-].[Zn+2],outcome,[14],inactive
same,outcome,[1],inactive
same,outcome,[2],inactive
same,AC50,[3],2.39 µM (active)
same,outcome,[3],inactive
same,outcome,"CD38, CD38 (gene 952)",inactive
same,outcome,"CD40, CD40 (gene 958)",inactive
same,outcome,"CD69, CD69 (gene 969)",inactive
same,outcome,[5],inactive
same,AC50,[6],12.4 µM (active)
same,outcome,[6],inactive
same,outcome,[7],inactive
same,AC50,[8],7.86 µM (active) and 20 µM (active)
same,outcome,[8],inactive
same,outcome,[9],inactive
same,outcome,[10],inactive
same,outcome,[11],inactive
same,outcome,[12],inactive
same,outcome,[15],inactive
same,outcome,[13],inactive
same,outcome,[17],inactive
C=CCOC(Cn1ccnc1)c1ccc(Cl)cc1Cl (configuration not stated),AC50,[14],270 nM (active)
same,outcome,[1],inactive
same,outcome,[2],inactive
same,outcome,[3],inactive
same,outcome,"CD38, CD38 (gene 952)",inactive
same,outcome,"CD40, CD40 (gene 958)",inactive
same,outcome,"CD69, CD69 (gene 969)",inactive
same,outcome,[5],inactive
same,AC50,[6],32.9 µM (active)
same,outcome,[7],inactive
same,AC50,[8],13.9 µM (active)
same,AC50,[9],37.1 µM (active)
same,AC50,[10],31.9 µM (active)
same,outcome,[11],inactive
same,AC50,[12],0.628 µM (active)
same,AC50,[15],2.52 µM (active)
same,AC50,[13],1.55 µM (active)
same,AC50,[16],0.188 µM (active)
CCN(CC)C(=O)c1cccc(C)c1,outcome,[14],inactive
same,outcome,[1],inactive
same,outcome,[2],inactive
same,outcome,[3],inactive
same,outcome,"CD38, CD38 (gene 952)",inactive
same,outcome,"CD40, CD40 (gene 958)",inactive
same,outcome,"CD69, CD69 (gene 969)",inactive
same,outcome,[5],inactive
same,outcome,[6],inactive
same,outcome,[7],inactive
same,outcome,[8],inactive
same,outcome,[9],inactive
same,outcome,[10],inactive
same,AC50,[11],13.9 µM (active)

# Reference: PubChem BioAssay (EPA / NIEHS)
